# Results filed as inconclusive are left out. A number with no mark means an inactive call. Calls come from the whole dose curve; as a rule, active = well fitted inhibition curve with a large enough effect; inconclusive = small, poorly fitted or top-dose-only effect; inactive = no such curve, though single readings can be large or run the other way.
# Target: Retinaldehyde dehydrogenase 3 (Homo sapiens) (UniProt P47895)
# Assay: qHTS for Inhibitors of the Aldehyde Dehydrogenase Family (ALDH1A3) Primary screen (AID 2061315);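 note: plate controls were DMSO vehicle for no effect and reference inhibitor for full effect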
# Conditions: ALDH inhibition qHTS; series mostly up to 56 µM; activity change, negative = inhibition: at the top concentration
row,Structure (SMILES),"activity change, negative = inhibition"
1,O=C(NCC(O)CO)c1ccncc1Nc1ccc(I)cc1F (stereo not given),0.221%
2,CC(C)=CCC[C@](C)(O[C@@H]1O[C@H](CO)[C@@H](O)[C@H](O)[C@H]1O)[C@H]1CC[C@]2(C)[C@@H]1[C@H](O)CC1[C@@]3(C)CC[C@H](O)C(C)(C)C3[C@@H](O[C@@H]3O[C@H](CO)[C@@H](O)[C@H](O)[C@H]3O[C@@H]3OC[C@@H](O)[C@H](O)[C@H]3O)C[C@]12C (stereo not given in full),2.09% [at 16.9 µM]
3,O=S(=O)(N[C@H]1CCCC[C@@H]1N1CCOCC1)c1ccc(Cl)cc1,3.01%
4,CC(=O)c1[nH]cc(CCC(=O)O)c1CC(=O)O,0.728%
5,CC(=O)[C@@H]1C[C@H](C(C)(C)O[C@@H]2O[C@H](CO)[C@@H](O)[C@H](O)[C@H]2O)CC[C@@]2(CO)OC(=O)C[C@@H]12,-8.01% [at 28 µM]
6,C=CC[N+]1([C@H]2C[C@H]3[C@@H]4CC[C@H]5C[C@H](OC(C)=O)[C@@H](N6CCCCC6)C[C@]5(C)[C@H]4CC[C@]3(C)[C@H]2OC(=O)CC)CCCCC1,5.5%
7,C=C1[C@H](OC(C)=O)[C@H]2[C@@H](OC(C)=O)[C@](C)(OC(C)=O)C[C@]2(OC(C)=O)C(=O)[C@H](C)/C=C/C(C)(C)C(=O)[C@H](OC(=O)C(C)CC)[C@H]1OC(C)=O (stereo not given in full),1.07% [at 16.9 µM]
8,OC[C@H]1O[C@@H](Oc2cc(O)c3c(c2)O[C@@H](c2ccc(O)cc2)[C@H](O)C3)[C@H](O)[C@@H](O)[C@@H]1O,-12% [at 28 µM]
9,Cc1onc(C(=O)N2CCN(C(c3ccc(Cl)cc3)c3ccc(Cl)cc3)CC2)c1[N+](=O)[O-],8.15%
10,C[C@@H]1O[C@@H](O[C@H]2[C@@H]3C=CO[C@@H](O[C@@H]4O[C@H](CO)[C@@H](O)[C@H](O)[C@H]4O)[C@@H]3[C@@]3(CO)O[C@@H]23)[C@H](O)[C@H](O)[C@H]1OC(=O)/C=C/c1ccc(O)cc1,-9.18% [at 16.9 µM]
11,CC1=CC(=O)CC(C)(CO)C1(O)/C=C/C(C)O[C@@H]1O[C@H](CO)[C@@H](O)[C@H](O)[C@H]1O (stereo not given in full),-15.6% [at 28 µM]
12,O=S(=O)(NCc1ccccn1)c1ccc(Br)c2ccccc12,12%
13,CC(=O)NC(C(=O)OC1CCC(C)(C)C2CC=C3C(=O)OCC3(O)C12C)C(C)C (stereo not given),0.315% [at 28 µM]
14,C=C1CC2C3(C)C(O)CC(=O)C(C)(C)C3C(OC(C)=O)C(OC(C)=O)C2(C)C2C(=O)OC(C)(C(=O)OC)C(=O)C12C (stereo not given),7.93% [at 28 µM]
15,C=C1[C@H](OC(C)=O)[C@H]2[C@@H](OC(=O)c3ccccc3)[C@@H](C)C[C@]2(O)[C@@H](OC(C)=O)[C@H](C)/C=C/C(C)(C)C(=O)[C@H](OC(C)=O)[C@H]1OC(C)=O,8.69% [at 16.9 µM]
16,C[C@]1(OC(=O)/C=C/c2ccccc2)C[C@H](O)[C@]2(O)C=CO[C@@H](O[C@@H]3O[C@H](CO)[C@@H](O)[C@H](O)[C@H]3O)C12 (stereo not given in full),12.7% [at 28 µM]
17,COc1cc(CCCO)ccc1O[C@@H]1O[C@H](CO)[C@@H](O)[C@H](O)[C@H]1O,-1.29%
18,C=C1CCC2[C@](C)(CCC[C@@]2(C)C=O)[C@H]1CC/C(C)=C/CO (stereo not given in full),-12.6%
19,Cc1cc2sc(NC(=O)Cc3ccccc3)nc2cc1Cl,-0.825%
20,C=C(C)[C@H]1CC[C@]2(C(=O)O)CC[C@]3(C)C(CCC4[C@@]5(C)CCC(=O)C(C)(C)C5CC[C@]43C)C12 (stereo not given in full),8.84% [at 28 µM]

row,Structure (SMILES),"activity change, negative = inhibition"
1,CC(C)(C)NC(=O)[C@H]1CC[C@H]2[C@@H]3CC[C@H]4NC(=O)CC[C@]4(C)[C@H]3CC[C@]12C,18.7%
2,C=C[C@@]1(C)CC(=O)C2[C@](C)(O1)[C@@H](OC(C)=O)[C@@H](O)[C@H]1C(C)(C)CCC[C@]21C (stereo not given in full),-1.11% [at 16.9 µM]
3,Cc1cc(OCCCS(C)(=O)=O)cc(C)c1-c1cccc(COc2ccc(C3=CC(=O)NS3=O)cc2)c1 (stereo not given),23.6%
4,CC(=O)O[C@@H]1C[C@]2(C)[C@@]3(CCC4[C@@]5(C)CC[C@H](O[C@@H]6O[C@H](C(=O)O)[C@@H](O)[C@H](OC7OC(CO)C(O)C(O)[C@H]7O[C@@H]7O[C@@H](C)[C@H](O)[C@@H](O)[C@H]7O[C@@H]7OC[C@](O)(CO)[C@H]7O)[C@H]6OC6OC(CO)C(O)C(O)C6O)C(C)(C)C5CC[C@]42C)OC[C@@]12CCC(C)(C)CC23 (stereo not given in full),6.07% [at 11.2 µM]
5,C[C@@H]1O[C@@H](O[C@H]2CC[C@@]3(C)C(CC[C@]4(C)C3CC=C3[C@@H]5CC(C)(C)CC[C@]5(C(=O)O[C@@H]5O[C@H](CO)[C@@H](O)[C@H](O)[C@H]5O)CC[C@]34C)[C@]2(C)CO)[C@H](O)[C@H](O[C@@H]2O[C@H](CO)[C@@H](O)[C@H](O)[C@H]2O)[C@H]1O (stereo not given in full),15.7% [at 16.9 µM]
6,N[C@H]1CN(c2c(F)cc3c(=O)c(C(=O)O)cn(C4C[C@@H]4F)c3c2Cl)CC12CC2 (stereo not given in full),24.4%
7,C=CC1(C)C=C2C(O)CC3C(C)(C(=O)O)CCCC3(C)C2CC1 (stereo not given),7.62%
8,COc1cc(O)c2c(c1)C1(OC2=O)C(C)=CC(=O)C1O (stereo not given),-20.9%
9,C=C1CC(=O)C2OC2(C)CC2OC(=O)C(=C)C2C(O)C1OC(=O)/C(C)=C\C (stereo not given),0.954%
10,COc1ccc([C@H]2OC[C@H]3O[C@@H](O[C@H]4[C@@H]2NC[C@@H]4O)[C@H](O)[C@H]3O)cc1,-11.7%
11,C=C1CCC2C(C)(C)C(O)CCC2(C)C1CCC(C)CCOC(C)=O (stereo not given),-17.8%
12,O=C(O)Cc1cn([C@@H]2OC[C@@H](O[C@@H]3O[C@H](CO)[C@@H](O)[C@H](O)[C@H]3O)[C@H](O)[C@H]2O[C@@H]2O[C@H](CO)[C@@H](O)[C@H](O)[C@H]2O)c2ccccc12,10.5% [at 16.9 µM]
13,C=C1C(=O)OC2CC(C)=C(C(C)CCCO[C@@H]3O[C@H](CO)[C@@H](O)[C@H](O)[C@H]3O)C(O)C12 (stereo not given in full),-3.94% [at 28 µM]
14,C[C@@H]1CC[C@]2(C(=O)O[C@@H]3O[C@H](CO)[C@@H](O)[C@H](O)[C@H]3O)CC[C@]3(C)C(=CCC4[C@@]5(C)C[C@@H](O)[C@H](O)[C@@](C)(C(=O)O[C@H]6[C@H](O)C[C@@]7(C)C(CC[C@]8(C)C7CC=C7[C@H]9[C@](C(=O)O[C@@H]%10O[C@H](CO)[C@@H](O)[C@H](O)[C@H]%10O)(CC[C@@H](C)[C@@]9(C)O)CC[C@]78C)[C@@]6(CO)C(=O)O)C5CC[C@]43C)[C@@H]2[C@]1(C)O (stereo not given in full),-6.62% [at 11.2 µM]
15,O=C(/C=C\c1ccc(O)cc1)N[C@@H](Cc1ccc(O)cc1)C(=O)O,-1.74%
16,CC(C)[C@@](O)(c1ccc2cc(OC(F)F)c(OC(F)F)cc2c1)c1cn[nH]n1,15.6%
17,C=C1C[C@]23C[C@H]1CC[C@H]2[C@]1(C)CCC[C@@](C)(C(=O)O)[C@H]1[C@@H]3C(=O)O,7.39%
18,CC(C)c1noc(C2CCN(c3ncnc(Nc4ccc(S(C)(=O)=O)cc4F)c3[N+](=O)[O-])CC2)n1,-0.83%
19,Cc1ncc([N+](=O)[O-])n1C[C@H](O)CN1CCOCC1,-7.73%
20,CC1CCC23COC(=O)C2=CC(O)CC3C1(C)CCc1ccoc1 (stereo not given),3.33%
